We go through 63 compounds from PubChem BioAssay AID1209 (Sanford-Burnham Center for Chemical Genomics, 2008).

About 810 (0.43%) of roughly 190,000 compounds were called active. The entries come from a sample that favours actives as a whole. A number with no mark means an inactive call. No stated cut-off is given here; in the data, active means inhibition above about 50%; inactive means the rest.

The target of the experiment is Mannose-6-phosphate isomerase (Homo sapiens) (UniProt P34949). The experiment in a line: MPI enzyme activity inhibition – biochemical, fluorescence intensity, coupled assay, primary screen (AID 1209).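 Further: plate controls were DMSO vehicle for no effect and wells lacking substrate for full effect.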 To be noted: purified PMI enzyme, at 20 µM, stronger effect = higher value.
Sequence of Mannose-6-phosphate isomerase (Homo sapiens) (P34949 whole entry, looked up): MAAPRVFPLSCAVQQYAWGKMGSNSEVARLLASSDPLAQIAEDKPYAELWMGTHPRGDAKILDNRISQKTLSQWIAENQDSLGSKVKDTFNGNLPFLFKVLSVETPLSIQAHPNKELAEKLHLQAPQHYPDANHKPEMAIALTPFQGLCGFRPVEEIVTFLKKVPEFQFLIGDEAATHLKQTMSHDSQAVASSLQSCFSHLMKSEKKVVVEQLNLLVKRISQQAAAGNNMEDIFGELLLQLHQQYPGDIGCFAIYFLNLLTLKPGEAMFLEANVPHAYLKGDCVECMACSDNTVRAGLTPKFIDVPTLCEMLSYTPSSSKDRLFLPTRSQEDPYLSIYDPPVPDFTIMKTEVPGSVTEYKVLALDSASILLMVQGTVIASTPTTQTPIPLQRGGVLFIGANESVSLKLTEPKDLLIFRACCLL
As a reminder, the inhibition is the relative decrease from the control value, in per cent. Turning to `CC(C)Cc1nnc(NC(=O)CS(=O)(=O)Cc2ccccc2)s1`, the inhibition was -0.2%.

As for `C=CCn1c(N)c(C(=O)NCC2CCCO2)sc1=S` (stereo not drawn), the inhibition was -2.2%.

Regarding `COc1ccc(C(=O)COC(=O)CCN=C2NS(=O)(=O)c3ccccc32)cc1OC`, the inhibition was -5.9%.

For `CC(C)(O)C1Cc2cc(/C=C/C(=O)O)c(O)cc2O1` (stereo not drawn), the inhibition is 94.4% (active).

With `CC(=O)N1C(=O)c2cccc3cccc(c23)C(=O)N1C(C)=O`, the inhibition was 9.5%.

In the case of `O=C(NCC1CC1)c1ccc(Nc2nc3ccc(Br)cc3[nH]2)cc1`, the inhibition is 84% (active).

With `CNC[C@H](O)c1ccc(O)c(O)c1`, the inhibition is 63.2% (active).

Turning to `CC(C)(C)C1=Nn2c(nnc2-c2n[nH]c3c2CCC3)SC1`, the inhibition is 75.8% (active).

With `N#Cc1c(N2CCCC2)nc(N)c2c(N)nc(N3CCCC3)cc12`, the inhibition was 6.9%.

For the compound `CN=c1scc(-c2ccc(F)cc2)n1/N=C/c1ccc(O)c(O)c1`, the inhibition is 50.4% (active).

For `COC(=O)c1cn(C(=O)c2ccc(C)cc2)c2ccccc12`, the inhibition was 12.6%.

On to `NC(=O)NC(=O)CC1S/C(=N/N=C2\CSC(=O)N2)NC1=O` (stereo not drawn), for which the inhibition was 48.8%.

For `S=c1sc2c(Cl)ncnc2n1-c1ccccc1`, the inhibition was -30.4%.

As for `COC(=O)c1ccc2c(=O)n(-c3ccccc3F)c(=S)[nH]c2c1`, the inhibition was -15.3%.

Take `NNC(=O)COc1ccc(F)cc1`: the inhibition was 15.9%.

With `CCN(CC)c1ccc(NC(=O)/C=C/c2cc(Br)ccc2OC)cc1`, the inhibition was 6.9%.

Consider `COC(=O)c1cccc(-n2cnnn2)c1`, for which the inhibition was -6.9%.

For `CCOC(=O)C1C(c2ccc(O)c(OC)c2)NC(=S)NC1(O)C(F)(F)F` (stereo not drawn), the inhibition was -3%.

With `COc1ccc(-c2noc(CN(C(=O)C(C)(C)C)C(C)C)n2)cc1`, the inhibition was 15.9%.

Take `CNC(=O)/C(C#N)=C/c1ccc(-c2ccc(OC)cc2[N+](=O)[O-])o1`: the inhibition was 28.2%.

For `N#Cc1c(NC(=O)CSc2n[nH]c(Cc3ccccc3)n2)oc(-c2ccccc2)c1-c1ccccc1`, the inhibition is -1.5%.

As for `Cc1cccc(C(=O)Nc2ncc(CN3CCOCC3)s2)c1`, the inhibition was 4.7%.

As to `Cc1ccc(OC(=O)C(F)(F)F)c2c1NCCC2`, the inhibition was 16.6%.

With `O=C(CCc1nnc(C2CCCCC2)o1)NCc1ccc(F)c(F)c1`, the inhibition was -5.7%.

Consider `COc1ccc(C2=CC(c3ccc(OC)c(OC)c3)NC(=S)N2)cc1` (stereo not drawn), for which the inhibition was 3.4%.

For `CCc1onc(C)c1C(=O)O`, the inhibition is -13.1%.

Take `CCOc1ccccc1C(=O)Nc1cc(Cl)ccc1O`: the inhibition was 14.5%.

As for `Cc1ccc(N=Cc2ccc(O)cc2O)cc1F`, the inhibition is 9.4%.

As for `COC(=O)Cc1cc(=O)n(-c2ccccc2)[nH]1`, the inhibition was 11%.

Regarding `CN=c1scc(-c2ccco2)n1/N=C/c1ccc(O)c(O)c1`, the inhibition was 53% (active).

Consider `Cc1ccc(S(=O)(=O)NC(N)=NCCc2ccc(Cl)cc2)cc1C`, for which the inhibition is 15.4%.

As to `CCC(C)C1=CC(=Nc2c(C)n(C)n(-c3ccccc3)c2=O)C=C(C(C)CC)C1=O` (stereo not drawn), the inhibition is 52.2% (active).

Take `O=C(N/N=C/C(c1ccccc1)c1ccccc1)c1ccccc1F`: the inhibition is -8.5%.

In the case of `CC1OC(OCC2OC(Oc3c(-c4ccc(O)cc4)oc4cc(O)cc(O)c4c3=O)C(O)C(O)C2O)C(O)C(O)C1O` (stereo not drawn), the inhibition is 4.8%.

Take `COc1ccc(OC)c(-n2nnnc2SCC(=O)Nc2ccc3c(c2)OCCO3)c1`: the inhibition was 14.4%.

Consider `COCc1[nH]nc2c1C(c1ccc(OC)cc1)C(C#N)=C(N)O2` (stereo not drawn), for which the inhibition was 21.3%.

Consider `Cc1cc(C)cc(N2C(=O)c3nccnc3C2=O)c1`, for which the inhibition was 1.6%.

As to `CCN(CC)CCCOC(=O)C1(c2ccccc2)CCCC1`, the inhibition is -3.2%.

Turning to `O=C(CCc1ccc(S(=O)(=O)N2CCOCC2)cc1)N/N=C/c1cccc(O)c1`, the inhibition is 11.1%.

Consider `CC1=CC(=O)C=C(C)C1=NOC(=O)/C=C\c1ccccc1`, for which the inhibition is 17.8%.

In the case of `CC(C)(C)N=C1C([N+](=O)[O-])=CC=C2C1=NC1(CCCCC1)N2O`, the inhibition is 76.2% (active).

For `CCOC(=O)Cc1csc(NC(=O)CSc2nnc(-c3ccc(F)cc3)o2)n1`, the inhibition is -5.5%.

Turning to `Cc1ccccc1OCC(=O)N(Cc1ccc(N(C)C)cc1)C1CCS(=O)(=O)C1` (stereo not drawn), the inhibition was 3.1%.

For the compound `O=C(CN1C(=O)c2ccccc2S1(=O)=O)Nc1ccc(S(=O)(=O)N2CCCCCC2)cc1`, the inhibition was 18.7%.

In the case of `CC1CCc2c(sc(NC(=O)COC(=O)C3CCCO3)c2C#N)C1` (stereo not drawn), the inhibition is -3.7%.

Turning to `CC1=CC(C)(C)Nc2ccc(OC(=O)CN3C(=O)CCC3=O)cc21`, the inhibition is 22%.

Turning to `Cc1ccc(Oc2ccc(NC(=O)c3ccco3)cc2)cc1`, the inhibition was 6.1%.

In the case of `Cc1ccc(SCC(=O)NC(=O)NCc2ccco2)cc1C`, the inhibition is -3.3%.

Turning to `CCCNS(=O)(=O)c1ccc(OCC(=O)Nc2ccccc2F)cc1`, the inhibition was -1.4%.

`Cc1cccc(N2CCc3c2nc2ccc(Br)cc2c3N)c1`: the inhibition is 69.9% (active).

In the case of `Cc1nn(-c2ccccc2)c(N)c1Sc1cccc([N+](=O)[O-])c1`, the inhibition was 5.2%.

Consider `O=[N+]([O-])c1nn(-c2ccc3c(c2)OCCO3)n(O)c1=NC1CCCCC1`, for which the inhibition was 6%.

For `C#CCOCCOCCOCCNc1nc(N2CCN(C(=O)C([C@@H](C)CC)n3cc(C(N)Cc4ccc(O)cc4)nn3)CC2)nc(N2CCN(C(=O)[C@H](CCC(=O)O)n3cc(C(N)CC(C)C)nn3)CC2)n1` (stereo partly drawn), the inhibition is -18.6%.

With `COc1ccc(-c2nc(-c3ccccc3)c(-c3cc([N+](=O)[O-])ccc3C)[nH]2)cc1O`, the inhibition is 22.5%.

Consider `Cc1ccc(NC(=O)Cn2cc(C(F)(F)F)cc(Cl)c2=O)cc1Cl`, for which the inhibition was 3.2%.

On to `COc1ccc(CC(=O)Nc2ccc(S(=O)(=O)NCC3CCCO3)cc2)cc1` (stereo not drawn), for which the inhibition was 2.9%.

Consider `CCOc1c(Cl)cc(CNc2ccc(S(N)(=O)=O)cc2)cc1OC`, for which the inhibition was -1.5%.

In the case of `COC(=O)c1[nH]c2ccccc2c1NC(=O)CCN1CCN(C2CCCCC2)CC1`, the inhibition was 3.6%.

Consider `COc1ccc2sc(C)[n+](C)c2c1`, for which the inhibition was 84.3% (active).

On to `O=C(/C=C/c1ccc(N2CCCCC2)c([N+](=O)[O-])c1)c1ccc(S(=O)(=O)N2CCCC2)cc1`, for which the inhibition is 0%.

Regarding `CCOC(=O)C(Nc1ccc2ccccc2c1)C(=O)OCC`, the inhibition was 60.3% (active).

Take `Cc1ccc(N=C2CSC(=O)N2)cc1`: the inhibition was 8.6%.

Consider `Cc1nn(C)c(C)c1N1C(=O)c2cccc3c(N)ccc(c23)C1=O`, for which the inhibition was 6%.
